According to the supplement of paper PMC10981050:
“And” between values parts separate entries of the source, which are not always exact repeats. Equal values may be shown once. Where a name gives a salt, the structure may show the parent alone.

What was measured:
Assay in all cases: cell viability relative to vehicle control; higher = less cytotoxic
Conditions in all cases: 10 µM
K562 = tested on: K562
How it was run: (§1)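 Mutant clones made by CRISPR editing and their isogenic wild-type counterparts, from four leukaemia lines, were exposed to a single 10 µM dose of each library compound for 48 h. The supernatant was then removed and CellTiter-Glo luminescence was read. Viability was reported as percent of the on-plate vehicle control.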

MARIMO = tested on: MARIMO
How it was run: as §1

MOLM14 = tested on: MOLM14
How it was run: as §1

OCI-AML2 = tested on: OCI-AML2
How it was run: as §1

Row | SMILES | cell viability (K562; SRSF2 genotype: SRSF2 P95H/wt) | cell viability (K562; SRSF2 genotype: SRSF2 wt/wt) [%] | cell viability (MARIMO; SRSF2 genotype: SRSF2 P95H/wt) [%] | cell viability (MARIMO; SRSF2 genotype: SRSF2 wt/wt) [%] | cell viability (MOLM14; SRSF2 genotype: SRSF2 P95H/wt) [%] | cell viability (MOLM14; SRSF2 genotype: SRSF2 wt/wt) [%] | cell viability (OCI-AML2; SRSF2 genotype: P95H/wt) [%] | cell viability (OCI-AML2; SRSF2 genotype: wt/wt) [%]
1 | CC(C)(C)c1cc(O)c(C(C)(C)C)cc1O | 97% and 97.5% | 95.7 | 73.4 | 92.5 | 88.8 | 93.5 | 86.2 | 93.3
2 | Cc1cccc(Nc2nc(N[C@@H]3CCCC[C@@H]3N)ncc2C(N)=O)c1 | 50.9% and 56.3% | 63.7 | 47.4 | 44.7 | 22 | 20.7 | 4.23 | 14.4
3 | Cc1cccc(Nc2nc(-c3ccncc3)cs2)c1 | 78.1% and 89.2% | 70.8 | 49.3 | 64.4 | 74.2 | 84.9 | 64.3 | 66.9
4 | Nc1nc(=O)n([C@@H]2CS[C@H](CO)O2)cc1F [Emtricitabine] | 106% and 105% | 104 | 103 | 106 | 104 | 107 | 102 | 108
5 | C[C@@H](O)[C@H]1C(=O)N2C(C(=O)O)=C(S[C@@H]3CN[C@H](C(=O)Nc4cccc(C(=O)O)c4)C3)[C@H](C)[C@H]12 [Ertapenem sodium] | 108% and 107% | 105 | 103 | 109 | 99.6 | 107 | 97.1 | 99.8
6 | Cn1cc(/C=C2\C(=O)Nc3cccnc32)c2ccccc21 | 98% and 98.2% | 96.4 | 91.2 | 94.3 | 25.7 | 22.9 | 49.4 | 56.2
7 | O=C(O)/C=C/c1ccc(Cn2ccnc2)cc1 [Ozagrel] | 102% and 100% | 94.6 | 101 | 106 | 102 | 100 | 98.1 | 99.6
8 | CC(C)=CCC[C@](C)(O[C@@H]1O[C@H](CO)[C@@H](O)[C@H](O)[C@H]1O)[C@H]1CC[C@]2(C)[C@@H]1[C@H](O)C[C@@H]1[C@@]3(C)CC[C@H](O)C(C)(C)[C@@H]3[C@@H](O[C@@H]3O[C@H](CO)[C@@H](O)[C@H](O)[C@H]3O[C@@H]3O[C@@H](C)[C@H](O)[C@@H](O)[C@H]3O)C[C@]12C [Ginsenoside Re] | 103% and 101% | 101 | 99.2 | 105 | 101 | 106 | 97.4 | 107
9 | COc1ccnc(C[S+]([O-])c2nc3cc(OC(F)F)ccc3[nH]2)c1OC (centres undefined) [Pantoprazole (Protonix)] | 103% and 104% | 102 | 109 | 103 | 115 | 112 | 113 | 96.5
10 | CNC(=O)c1ccccc1Sc1ccc2c(/C=C/c3ccccn3)n[nH]c2c1 [Axitinib] | 8.75% and 13.3% | 14 | 57 | 65.2 | 29.5 | 15.3 | 36.9 | 34
11 | CCc1cc(Nc2nc(-c3ccc(-n4cnc(C)c4)c(F)c3)cs2)c(C)cc1C | 96% and 99.5% | 91.5 | 93.8 | 101 | 96.6 | 93.9 | 94.2 | 91.9
12 | c1ccc(CNc2nc(NCc3ccccc3)c3ccccc3n2)cc1 | 17.4% and 10.9% | 12.4 | 0.92 | 11 | 0.16 | 0.16 | 0.21 | 0.19
13 | FC(F)(F)Oc1ccc(-c2ccc3nnc(C(F)(F)F)n3c2)cc1 | 91% and 96.6% | 102 | 95.7 | 97.8 | 95.2 | 112 | 89 | 94.4
14 | O=C(O)CCN1C(=O)/C(=C/c2ccc(-c3ccc([N+](=O)[O-])cc3)o2)SC1=S | 104% and 106% | 111 | 100 | 98.5 | 93.3 | 101 | 103 | 109
15 | CN1CCN(Cc2ccc(NC(=O)Nc3ccc(Oc4cc(NC(=O)C5CC5)ncn4)cc3)cc2C(F)(F)F)CC1 | 21.2% and 19% | 20.5 | 1.8 | 1.13 | 0.31 | 0.31 | 0.36 | 1.73
16 | O=c1ncccn1[C@@H]1O[C@H](CO)[C@@H](O)[C@H]1O [Zebularine] | 90.9% and 85.1% | 82.2 | 87.7 | 91.4 | 89.7 | 89.7 | 96.6 | 86.6
17 | Cn1nnc(-c2ccc3c(c2)[nH]c2nc(Cc4ccccc4)nc(NC4CCC(N)CC4)c23)n1 (centres undefined) | 0.17% | 0.16 | 0.14 | 0.19 | 0.11 | 0.13 | 0.18 | 0.13
18 | CC[C@H](NC(=O)[C@H](C)NC)C(=O)N1C[C@@H](O)C[C@H]1Cc1c(-c2[nH]c3cc(F)ccc3c2C[C@@H]2C[C@H](O)CN2C(=O)[C@H](CC)NC(=O)[C@H](C)NC)[nH]c2cc(F)ccc12 | 97.7% and 102% | 99.4 | 78.6 | 93.4 | 61.6 | 65.4 | 103 | 107
19 | CC[C@H]1OC(=O)[C@H](C)[C@@H](O[C@H]2C[C@@](C)(OC)[C@@H](O)[C@H](C)O2)[C@H](C)[C@@H](O[C@@H]2O[C@H](C)C[C@H](N(C)C)[C@H]2O)[C@](C)(O)C[C@@H](C)CN(C)[C@H](C)[C@@H](O)[C@]1(C)O [Azithromycin] | 90.3% and 86.4% | 89.5 | 83.2 | 90.4 | 92.1 | 89.4 | 75.7 | 82.3
20 | Cc1[nH]cnc1CN1CCc2c(c3ccccc3n2C)C1=O [Alosetron Hydrochloride] | 93.1% and 95.7% | 88.6 | 93.7 | 102 | 93.2 | 100 | 91.6 | 101
21 | CN(C)C/C=C/C(=O)Nc1ccc(C(=O)Nc2cccc(Nc3ncc(Cl)c(-c4c[nH]c5ccccc45)n3)c2)cc1 | 12.4% and 22.2% | 16.8 | 0.73 | 1.23 | 0.23 | 0.21 | 0.37 | 0.63
22 | CCCCCCCCCCCCCCCCCCCC(=O)O [Arachidic acid] | 95.7% and 93.1% | 98.9 | 96 | 96.3 | 96.1 | 103 | 103 | 109

Row | SMILES | cell viability (K562; SRSF2 genotype: SRSF2 P95H/wt) | cell viability (K562; SRSF2 genotype: SRSF2 wt/wt) [%] | cell viability (MARIMO; SRSF2 genotype: SRSF2 P95H/wt) [%] | cell viability (MARIMO; SRSF2 genotype: SRSF2 wt/wt) [%] | cell viability (MOLM14; SRSF2 genotype: SRSF2 P95H/wt) [%] | cell viability (MOLM14; SRSF2 genotype: SRSF2 wt/wt) [%] | cell viability (OCI-AML2; SRSF2 genotype: P95H/wt) [%] | cell viability (OCI-AML2; SRSF2 genotype: wt/wt) [%]
23 | CC1(C)O[C@H]1COc1c2ccoc2cc2oc(=O)ccc12 [Oxypeucedanin] | 93.6% and 100% | 97.6 | 92.1 | 93.2 | 93.6 | 101 | 81.9 | 93.4
24 | C#CC[C@H](c1nc2cc(Cl)ccc2c(=O)n1Nc1ccccc1)N(CCCN)C(=O)c1cccc(Cl)c1F | 0.47% and 0.44% | 0.4 | 0.46 | 0.55 | 0.39 | 0.42 | 0.41 | 0.45
25 | OC[C@H]1O[C@@H](O[C@@H]2OC=C[C@H]3[C@H](O)[C@@H]4O[C@]4(CO)[C@@H]23)[C@H](O)[C@@H](O)[C@@H]1O [Catalpol] | 106% and 108% | 104 | 103 | 115 | 99.9 | 105 | 96.7 | 106
26 | CCCCOc1ccc(C(=O)Nc2ccc(F)cc2F)cc1 | 91% and 91.9% | 91.8 | 75.4 | 88.6 | 100 | 110 | 85.7 | 92.8
27 | O=C(O)CSCC(=O)NC1CCSC1=O (centres undefined) [Erdosteine] | 101% and 96.3% | 97.8 | 101 | 102 | 97.8 | 98 | 89.9 | 96.9
28 | COc1cccc2c1c(O)c(C(=O)N(C)c1ccc(C(F)(F)F)cc1)c(=O)n2C [Tasquinimod] | 108% and 106% | 99.1 | 109 | 116 | 106 | 106 | 101 | 110
29 | Cc1nnc(NS(=O)(=O)c2ccc(N)cc2)s1 [Sulfamethizole (Proklar)] | 109% and 97.9% | 104 | 107 | 106 | 100 | 107 | 108 | 111
30 | COC(=O)N[C@H](C(=O)N[C@@H](Cc1ccccc1)[C@@H](O)CN(Cc1ccc(-c2ccccn2)cc1)NC(=O)[C@@H](NC(=O)OC)C(C)(C)C)C(C)(C)C [Atazanavir sulfate] | 97.1% and 109% | 102 | 93.5 | 118 | 103 | 104 | 94.5 | 97.3
31 | COc1cc2c(cc1O)CC[n+]1cc3c(OC)c(OC)ccc3cc1-2 [Jatrorrhizine] | 91.4% and 98.7% | 95.8 | 107 | 103 | 101 | 99.8 | 105 | 98.2
32 | N=c1ccn2c(n1)O[C@H]1[C@H](O)[C@@H](CO)O[C@H]12 [Cyclocytidine HCl] | 92.8% and 103% | 101 | 27.8 | 29 | 11.3 | 2.48 | 9.61 | 9.31
33 | CC(C)(CCCCCC(O)CCCCCC(C)(C)C(=O)O)C(=O)O | 103% and 96.8% | 102 | 106 | 106 | 104 | 104 | 97.5 | 108
34 | CCn1c(=O)c(-c2ccc(-c3cncs3)cc2Cl)cc2cnc(Nc3ccc(N4CCN(C)CC4)cc3)nc21 | 86.2% and 86.7% | 74.6 | 75.6 | 75.9 | 46.6 | 53.2 | 71 | 61.2
35 | CC/C(=C(\c1ccccc1)c1ccc(OCCN(C)C)cc1)c1ccccc1 [Tamoxifen Citrate (Nolvadex)] | 82.2% and 76.4% | 93 | 80 | 74.3 | 74.5 | 81.8 | 69.7 | 74.5
36 | COc1ccc2[nH]c([S+]([O-])Cc3ncc(C)c(OC)c3C)nc2c1 (centres undefined) [Omeprazole (Prilosec)] | 97.3% and 91.5% | 95.6 | 92.8 | 98.5 | 94.9 | 95.8 | 98 | 100
37 | C=CC(=O)Nc1cc(N2CCN(CC)CC2)ccc1Nc1cc(N(C)C(=O)Nc2c(Cl)c(OC)cc(OC)c2Cl)ncn1 | 26.8% and 16.8% | 28.7 | 37.6 | 31.7 | 0.69 | 0.44 | 1.37 | 1.1
38 | CNC(=O)c1ccc2cc([C@@]3(O)CCn4cncc43)ccc2c1 [TAK-700 (Orteronel)] | 107% and 98.8% | 97.3 | 93.2 | 105 | 101 | 100 | 95.6 | 104
39 | Cn1c(=O)c(F)c(Nc2ccc(I)cc2F)c2c(=O)n(C[C@@H](O)CO)cnc21 | 66.4% and 83.6% | 77 | 43.7 | 36.3 | 45.7 | 29.8 | 47.5 | 46.9
40 | COc1ccc2c(c1)c(C1=C(c3c[nH]c4ccccc34)C(=O)NC1=O)cn2CCCN(C)C | 84.2% and 80.9% | 74.5 | 69.8 | 85.8 | 30.9 | 25.9 | 31.8 | 49.9
41 | S=C=Nc1cccc(NC(=S)NCCCCNC(=S)Nc2cccc(N=C=S)c2)c1 | 98.3% and 104% | 98.8 | 106 | 105 | 102 | 106 | 109 | 106
42 | Oc1ccc(Nc2nc(-c3ccc(Cl)cc3)cs2)cc1 | 49.4% and 65.5% | 66.4 | 38.8 | 36.5 | 40.9 | 39.6 | 42.1 | 42.1
43 | Cc1ncc(Cl)cc1NCc1ccc(C(=O)N[C@@H](CC2CCCC2)C(=O)NC2CC2)s1 | 82.9% and 83.4% | 82.1 | 76.2 | 94 | 65 | 66.1 | 72.9 | 71.3
